Test results published in PubChem BioAssay AID651965 (National Center for Advancing Translational Sciences (NCATS), 2013).
Among all 340,000 compounds or so, about 6,400 (1.9%) were called active. A call without a number means that no potency is given here. About 4% were inconclusive and are not listed. Calls come from the whole dose curve; as a rule, active = well fitted falling curve with a large enough effect; inconclusive = small, poorly fitted or top-dose-only effect; inactive = no such curve, though single readings can be large or run the other way. This excerpt belongs to a sample that is enriched for actives.

Each compound was assayed against ATP-dependent Clp protease proteolytic subunit (Bacillus subtilis (strain 168)) (UniProt P80244) (assay: qHTS Assay for Activators of ClpP). Conditions: purified B. subtilis ClpP, FRET peptide cleavage, 20 min; series mostly up to 57.5 µM.
Outline: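 Purified B. subtilis ClpP, 10 microg/mL final in Tris/HCl pH8 with KCl, BSA, glycerol and Tween-20, cleaved an Abz/nitrotyrosine-quenched decapeptide. Fluorescence (ex 320, em 430) was read at 0 and 20 min at room temperature. Delta was normalized to 5.8 microM ADEP and DMSO/no-enzyme controls.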
Note: the source files actives as falling curves though it sought activators and does not explain the sign; nearly all actives have a fitted effect of over 65% in size.
Potency is the fitted concentration of half-maximal effect.

Sequence of ATP-dependent Clp protease proteolytic subunit (Bacillus subtilis (strain 168)) (P80244 whole entry, looked up): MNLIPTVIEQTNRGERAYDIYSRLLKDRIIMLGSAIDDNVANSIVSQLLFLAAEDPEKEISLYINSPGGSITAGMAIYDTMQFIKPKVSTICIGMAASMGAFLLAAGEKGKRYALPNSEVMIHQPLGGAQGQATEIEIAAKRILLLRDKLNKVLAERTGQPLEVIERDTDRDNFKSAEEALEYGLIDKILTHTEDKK

SMILES | Potency
Cc1ccccc1OCc1ccc(-c2nc(C#N)c(N3CCCCC3)o2)o1 | inactive
COC(=O)c1c(NC(=O)c2cccs2)sc2c1CCCC2 | 35.5 µM (active)
CCc1nc2c(OCc3ccc(F)c(F)c3)cccn2c1N(C)C(=O)c1ccco1 | inactive
CCOC(=O)[C@]12CCCC=C1N(CCC1=CCCCC1)C(=O)[C@H](CC(=O)NCCCCc1ccccc1)C2 | inactive
CN(N)c1nc(N2CCCC2)nc(N2CCCC2)n1 | 31.6 µM (active)
CC(CN1CCOCC1)OC(=O)c1ccc(C(C)(C)C)cc1 (stereo unspecified) | inactive
O=C(CCC1CCCN(C(=O)Cc2ccc(F)cc2)C1)N1CCN(c2ccccn2)CC1 (stereo unspecified) | inactive
Cc1cc(C)c(S(=O)(=O)NN=C2c3ccccc3[C@H]3Cc4csc[n+]4[C@@H]23)c(C)c1 | inactive
O=C(NCc1ccco1)c1cnn2c(C(F)(F)F)cc(-c3ccco3)nc12 | inactive
CCc1c(C)nc2cc(C)[nH]n2c1=O | 22.4 µM (active)
O=C(NC1CCCCCC1)C1CCN(C(=O)c2ccc(Cl)cc2)CC1 | inactive
CC1(C(=O)NCc2ccccc2)CSCC(=O)N1CCCn1ccnc1 (stereo unspecified) | inactive
CCOC(=O)c1ccc(COC(=O)c2cc(=O)[nH]c3ccccc23)o1 | 15.8 µM (active)
CCN(C(=O)Nc1cccc2ccccc12)c1ccccc1 | inactive
CN(CC(=O)NCCc1ccccn1)S(=O)(=O)c1ccc(Cl)cc1 | inactive
COc1ccc2oc(=O)c(C(=O)N3CCCc4ccccc43)cc2c1 | inactive
CCCC(=O)N1CCC1(C)C(=O)Nc1ccc(-n2cncn2)cc1 (stereo unspecified) | inactive
O=C(COc1ccccc1C(=O)Nc1ccccc1)Nc1cccc(F)c1 | inactive
NC(=O)CSC1=Nc2ccccc2C2=NC(CCC(=O)NCc3ccc(F)cc3)C(=O)N12 (stereo unspecified) | 28.2 µM (active)
COc1ccccc1Nc1cc(C(=O)NCCCN(C)C2CCCCC2)c2ccccc2n1 | inactive
O=C1CCCN1CCCNc1ncnc2c1[nH]c1ccccc12 | 22.4 µM (active)

SMILES | Potency
COc1ccc(NC(=O)CCCC2CCCCC2)c(OC)c1 | inactive
Cc1cc(Cl)ccc1C(=O)C1CCCN(C(=O)c2ccc3c(c2)OCO3)C1 (stereo unspecified) | inactive
Cc1ccc([C@@H]2CC(=O)[C@@H]3CN(S(=O)(=O)c4ccc(C)cc4)[C@H](c4ccccc4F)C[C@@H]3N2S(=O)(=O)c2ccc(Cl)cc2)cc1 | inactive
O=C(NC1CC1)c1cccc(Br)c1 | inactive
O=C(Nc1ccccc1)N1CCC(C(=O)N2CCN(Cc3ccccc3)CC2)CC1 | inactive
CNc1cncc(-c2cccc(C(=O)N3CCOCC3)c2)n1 | inactive
COc1ccc(CCNC(=O)Nc2ccc3c(c2)c(=O)n(C)n3C)cc1OC | inactive
COc1ccc(C2CC(c3cccs3)=NN2C(=O)COC(=O)c2cc3ccccc3cc2O)cc1OC (stereo unspecified) | inactive
COc1cccc(CNC(=O)c2cccnc2Sc2ccc(Cl)cc2)c1 | inactive
NNc1nc2c(Cl)cccc2s1 | inactive
CCOc1ccc(CNC(=O)C2CCC(=O)N2C2CCCC2)cc1OC (stereo unspecified) | inactive
Cc1ccc2[nH]c(=O)c(CN(CCCN(C)C)C(=O)Nc3cccc(Cl)c3)cc2c1 | inactive
COc1ccc(NC(=O)c2sc(=O)n(Cc3ccc(S(=O)(=O)N(C)C)cc3)c2C)cc1 | inactive
CC(C)(O)C1=C[N+](=O)CC=C1 | inactive
O=C(Cn1nc(Cc2cccnc2)c2ccccc2c1=O)N1CCN(c2ccccc2F)CC1 | inactive
CCCCN(C(=O)c1ccc(C)o1)c1c(N)n(CCCC)c(=O)[nH]c1=O | inactive
O=C(c1ccc2c(=O)n(Cc3ccco3)c(=S)[nH]c2c1)N1CCCC1 | inactive
Cc1cccc(C)c1NC(=O)C(c1ccc(C(F)(F)F)cc1)n1c(=O)c(-c2ccco2)nc2ccccc21 (stereo unspecified) | inactive
COc1ccc2sc(-c3ccccc3OC)c(-c3ccc(OCCN4CCCC4)cc3)c2c1 | inactive
COc1ccc(CC(N)c2csc(NC(=O)Nc3ccc(C(C)C)cc3)n2)cc1 (stereo unspecified) | inactive
NS(=O)(=O)c1ccc(NC(=O)COC(=O)c2c3c(nc4ccccc24)/C(=C\c2ccc4c(c2)OCO4)CCC3)cc1 | inactive

SMILES | Potency
C=C1C=C(C(F)F)n2ncc(C(=O)NCCc3ccccc3OC)c2N1 | inactive
COc1ccc(-c2cc(-c3ccc(F)cc3)nc3c2COc2ccccc2-3)cc1 | inactive
O=C1c2cccc(OCC(=O)N3N=C(c4cccs4)CC3c3ccc(F)cc3)c2CCN1Cc1ccccc1 (stereo unspecified) | 15.8 µM (active)
O=C(CSCc1cccs1)N1CCCC1 | inactive
CN1OC[C@@H]2CN[C@H](c3ccc(-c4ccccc4)cc3)C[C@@H]21 | inactive
CCOC(=O)C1(C(F)(F)F)N=C(N(C)C)OC(N(C)C)=N1 | 15.8 µM (active)
COc1cc2c(C(=O)O)c(C)n(C)c2c2ccccc12 | inactive
COc1ccc2c(c1OC)C(=O)N(c1ncn[nH]1)C2 | 28.2 µM (active)
NS(=O)(=O)c1ccc(NC(=O)COC(=O)c2ccco2)cc1 | inactive
CCc1nc2ccc(C(=O)N(C)Cc3ccco3)cn2c1N(C)C(=O)Cc1ccccc1 | inactive
COc1cc2[nH]c(=O)n(Cc3ccc(C(=O)NC4CCN(Cc5ccccc5)CC4)cc3)c(=O)c2cc1OC | inactive
Cn1c(CNC(=O)C(C)(C)C)nc2ccccc21 | inactive
CCCNC(=S)N1CCC(NC(=O)C23CC4CC(CC(C4)C2)C3)CC1 | inactive
COc1ccc(S(=O)(=O)N[C@@H]2C=C[C@@H](CC(=O)N3CCc4ccccc4C3)O[C@@H]2CO)cc1 | inactive
O=C(Nc1cccc2cccnc12)c1ccc2sc([C@H]3C[C@H](O)[C@@H](CO)O3)nc2c1 | inactive
COc1ccc(Cl)cc1-c1cc(C(=O)Nc2cc(OC)c(OC)c(OC)c2)[nH]n1 | inactive
Cc1nc(NCc2ccccc2)c(C(N)=O)c2c1COC(C)(C)C2 | 22.4 µM (active)
CN(C)C(=O)c1cccc(-c2cnc3c(NC=O)cc(-c4ccc(C(=O)N5CCOCC5)cc4)cn23)c1 | inactive
CCC(c1nc2ccccc2[nH]1)n1c(=O)c(-c2cccs2)nc2ccccc21 (stereo unspecified) | inactive
